From PubChem BioAssay (Tox21)
A number with no mark means an inactive call. Inconclusive results are not listed. Entries that show only a call come without a potency. Activity calls are given as the source filed them. Unless noted, the call rests on the fitted dose curve; in most records, active means well fitted curve in the direction sought with a large enough effect in the repeat runs; inconclusive means weak or mixed curves; inactive means no such curve, though single readings can be large; an effect the other way counts as inactive or inconclusive.

How the values were obtained:
[1] = qHTS assay to identify small molecule agonists of the estrogen receptor alpha (ER-alpha) signaling pathway in the presence of an antagonist - cell viability counter screen (AID 1259386);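 further: cells exposed to compounds for 22 h at 37 °C before the viability read; nearly all actives have a fitted effect of over 30% in size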; further: potency means the concentration at half of the fitted maximal effect
Procedure, shortened: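 Read-out: CellTiter-Fluor fluorescence after 1hr reagent incubation, measured in the same wells as the luciferase readout. VM7Luc4E2 cells were exposed to 15 compound concentrations with 10.0nM ICI-182,780 for 22hr at 37C.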

[2] = molecular target: Progesterone receptor (Homo sapiens) (UniProt P06401); test: qHTS assay to identify small molecule agonists of the progesterone receptor (PR) signaling pathway (AID 1346784; calls by dose curve; further: nearly all actives have a fitted effect of over 30% in size)
Procedure, shortened: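 Cells (PR-UAS-bla HEK 293T, GripTite) were plated in assay medium containing 2% charcoal-stripped FBS and incubated 6 hr. Test compounds in DMSO were added for 16 hr at 37C. FRET substrate was then loaded for 2 hr at room temperature before fluorescence reading.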

[3] = molecular target: Progesterone receptor (Homo sapiens) (UniProt P06401); test: qHTS assay to identify small molecule antagonists of the progesterone receptor (PR) signaling pathway (AID 1346795; active means well fitted inhibition curve with a large enough effect in the signal ratio in the repeat runs, not every such curve was filed as active; the % refers to the signal ratio; further: potency means the concentration at half of the fitted maximal effect)
Procedure, shortened: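 Antagonist mode: compounds tested against 1 nM (final) promegestone stimulation in HEK293T cells expressing PR-UAS-bla reporter, 16 hr at 37C, 5% CO2; beta-lactamase activity detected via B/G FRET substrate after 2 hr at room temperature.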

[4] = qHTS assay to identify small molecule agonists of the progesterone receptor (PR) signaling pathway - cell viability counter screen (AID 1346799; calls by dose curve; further: nearly all actives have a fitted effect of over 45% in size)
Procedure, shortened: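 Cells (PR-UAS-bla HEK293T) are plated at 3,000/well in 2% charcoal-stripped FBS medium, rested 6 hr, dosed and incubated 16 hr at 37C. CellTiter-Glo is then added and luminescence measured after 30 min at room temperature.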

[5] = qHTS assay to identify small molecule antagonists of the TGF-beta/Smad signaling pathway - cell viability counter screen (AID 1346824); further: nearly all actives have a fitted effect of over 50% in size
Procedure, shortened: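 SBE-bla HEK 293T cells, incubated overnight, then compound plus 0.25 ng/mL TGF-beta1 (stock added) for 5 hr at 37 C. Viability was read in the same wells by CellTiter-Glo luminescence after 30 min at room temperature.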

[6] = qHTS assay to identify small molecule agonists of the TGF-beta/Smad signaling pathway - cell viability counter screen (AID 1346829); further: top concentration of the series differs between compounds; nearly all actives have a fitted effect of over 45% in size
Procedure, shortened: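 Tox21 qHTS format: SBE-bla HEK 293T cells treated with DMSO-dissolved compounds for 5 hr; CellTiter-Glo luminescence after 30 min at room temperature.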

[7] = qHTS assay to identify small molecule agonists of the TGF-beta/Smad signaling pathway (AID 1346859; active means well fitted activation curve with a large enough effect in the signal ratio in the repeat runs, not every such curve was filed as active; the % refers to the signal ratio; further: series mostly up to about 77 µM)
Procedure, shortened: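 Reporter line: HEK 293T with stably integrated SBE-controlled beta-lactamase. Compound exposure lasts 5 hr at 37 C and 5% CO2; substrate loading follows for 2 hr at room temperature, with emission read at 460 and 530 nm.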

[8] = molecular target: Thyrotropin-releasing hormone receptor (Homo sapiens) (UniProt P34981); test: qHTS assay to identify small molecule antagonists of the thyrotropin-releasing hormone receptor (TRHR) signaling pathway (AID 1346877; active means well fitted inhibition curve with a large enough effect in the repeat runs, not every such curve was filed as active; further: series mostly up to about 51 µM)
Procedure, shortened: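 HEK293/TRHR cells, 18 h, 37 °C; Ca2+ dye 2 h; cpd 5 min RT; TRH 1 nM final; fluorescence read 3 min, 1 s intervals; 15 concs, triplicate.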

[9] = molecular target: Thyrotropin-releasing hormone receptor (Homo sapiens) (UniProt P34981); test: qHTS assay to identify small molecule agonists of the thyrotropin-releasing hormone receptor (TRHR) signaling pathway (AID 1346891; calls by dose curve;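 further: HEK293 cells expressing TRHR with calcium dye readout; series mostly up to about 58 µM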)
Procedure, shortened: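 Cells: TRHR-Hek293, seeded and incubated 18 h. Dye loading: 2 h at 37 °C. Compound added from DMSO stock by pin tool. Read-out: kinetic calcium fluorescence over 3 min.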

Thyrotropin-releasing hormone receptor (Homo sapiens), sequence (P34981 whole entry, looked up): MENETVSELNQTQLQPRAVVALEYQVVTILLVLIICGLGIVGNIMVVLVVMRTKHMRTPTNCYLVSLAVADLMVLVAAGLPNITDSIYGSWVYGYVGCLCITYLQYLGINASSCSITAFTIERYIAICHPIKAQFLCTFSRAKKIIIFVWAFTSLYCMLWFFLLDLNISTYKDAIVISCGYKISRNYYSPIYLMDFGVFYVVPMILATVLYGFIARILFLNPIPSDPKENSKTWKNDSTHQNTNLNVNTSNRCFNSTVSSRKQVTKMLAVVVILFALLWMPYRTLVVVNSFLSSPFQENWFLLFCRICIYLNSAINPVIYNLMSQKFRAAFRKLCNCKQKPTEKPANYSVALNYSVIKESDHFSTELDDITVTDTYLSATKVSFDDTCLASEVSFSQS
Progesterone receptor (Homo sapiens), sequence (P06401 whole entry, looked up): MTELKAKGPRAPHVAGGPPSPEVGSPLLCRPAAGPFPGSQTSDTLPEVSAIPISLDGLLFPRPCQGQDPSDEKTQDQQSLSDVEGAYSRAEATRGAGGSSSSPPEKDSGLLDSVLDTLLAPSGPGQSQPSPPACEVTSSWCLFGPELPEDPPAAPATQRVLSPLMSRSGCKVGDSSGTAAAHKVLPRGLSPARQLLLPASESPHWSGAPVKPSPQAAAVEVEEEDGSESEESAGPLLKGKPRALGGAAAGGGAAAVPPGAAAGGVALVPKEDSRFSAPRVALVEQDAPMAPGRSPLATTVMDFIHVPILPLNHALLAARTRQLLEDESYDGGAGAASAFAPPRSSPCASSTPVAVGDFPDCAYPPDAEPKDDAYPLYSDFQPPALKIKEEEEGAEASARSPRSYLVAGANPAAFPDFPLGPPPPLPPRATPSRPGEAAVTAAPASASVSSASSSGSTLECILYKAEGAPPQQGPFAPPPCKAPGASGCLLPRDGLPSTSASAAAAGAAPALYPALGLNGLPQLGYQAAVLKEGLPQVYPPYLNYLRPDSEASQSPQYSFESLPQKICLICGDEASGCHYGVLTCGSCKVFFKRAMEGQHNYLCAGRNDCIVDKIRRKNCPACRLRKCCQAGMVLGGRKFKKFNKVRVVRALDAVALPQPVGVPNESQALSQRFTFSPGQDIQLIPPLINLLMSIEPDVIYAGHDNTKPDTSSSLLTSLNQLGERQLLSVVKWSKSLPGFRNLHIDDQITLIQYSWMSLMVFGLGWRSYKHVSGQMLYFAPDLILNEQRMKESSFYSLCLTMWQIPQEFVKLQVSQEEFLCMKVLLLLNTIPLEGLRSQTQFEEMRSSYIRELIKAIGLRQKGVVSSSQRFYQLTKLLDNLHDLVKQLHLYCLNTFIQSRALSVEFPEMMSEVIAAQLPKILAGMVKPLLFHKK

Q: Which results are given for `BrCCCCCCBr`?
A: Potency [1]: inactive; Potency [2]: inactive; Potency [3]: inactive; Potency [4]: inactive; Potency [5]: inactive; outcome [6]: inactive; outcome [7]: inactive; outcome [8]: inactive; outcome [9]: inactive

Q: Which results are given for `N#CCNCC#N`?
A: Potency [1]: inactive; Potency [2]: inactive; Potency [3]: inactive; Potency [4]: inactive; Potency [5]: inactive; outcome [6]: inactive; outcome [7]: inactive; outcome [8]: inactive; outcome [9]: inactive

Q: With `CCC1(c2ccccc2)C(=O)N=C(O)NC1=O` (centres undefined) as the compound, how does the Potency [1] read?
A: inactive

Q: And the Potency [2]?
A: inactive

Q: What about the Potency [3] of the same compound?
A: inactive

Q: And the Potency [5]?
A: inactive

Q: And the outcome [6]?
A: inactive

Q: And the outcome [7]?
A: inactive

Q: What about the outcome [8] of the same compound?
A: inactive

Q: What about the outcome [9] of the same compound?
A: inactive

Q: With `Cc1coc2c1CCC(C)C2` (centres undefined) as the compound, how does the Potency [1] read?
A: inactive

Q: What about the Potency [2] of the same compound?
A: inactive

Q: What about the Potency [3] of the same compound?
A: inactive

Q: What about the Potency [4] of the same compound?
A: inactive

Q: What about the Potency [5] of the same compound?
A: inactive

Q: What about the outcome [6] of the same compound?
A: inactive

Q: What about the outcome [7] of the same compound?
A: inactive

Q: With `ClC(Cl)C(Cl)Cl` as the compound, how does the Potency [1] read?
A: inactive

Q: What about the Potency [2] of the same compound?
A: inactive

Q: And the Potency [3]?
A: inactive

Q: And the Potency [4]?
A: inactive

Q: What about the Potency [5] of the same compound?
A: inactive

Q: What about the outcome [6] of the same compound?
A: inactive

Q: And the outcome [7]?
A: inactive

Q: Which results are given for `CCOC(=O)N(C)C(=O)CSP(=S)(OCC)OCC`?
A: Potency [1]: inactive; Potency [2]: inactive; Potency [3]: inactive; Potency [4]: inactive; Potency [5]: inactive; outcome [6]: inactive; outcome [7]: inactive

Q: For `C(CCOCC1CO1)COCC1CO1` (centres undefined), which Potency [1] is on record?
A: inactive

Q: What about the Potency [2] of the same compound?
A: inactive

Q: What about the Potency [3] of the same compound?
A: inactive

Q: What about the Potency [4] of the same compound?
A: inactive

Q: What about the Potency [5] of the same compound?
A: inactive

Q: What about the outcome [6] of the same compound?
A: inactive

Q: What about the outcome [8] of the same compound?
A: inactive

Q: What about the outcome [9] of the same compound?
A: inactive

Q: For `CC1CCC(=O)O1` (centres undefined), which Potency [1] is on record?
A: inactive

Q: What about the Potency [2] of the same compound?
A: inactive

Q: What about the Potency [3] of the same compound?
A: inactive

Q: What about the Potency [4] of the same compound?
A: inactive

Q: What about the Potency [5] of the same compound?
A: inactive

Q: What about the outcome [6] of the same compound?
A: inactive

Q: What about the outcome [7] of the same compound?
A: inactive

Q: What about the outcome [8] of the same compound?
A: inactive

Q: And the outcome [9]?
A: inactive

Q: With `ClC(Cl)(Cl)C(Cl)(Cl)Cl` as the compound, how does the Potency [1] read?
A: inactive

Q: What about the Potency [2] of the same compound?
A: inactive

Q: And the Potency [3]?
A: inactive

Q: And the Potency [4]?
A: inactive

Q: What about the Potency [5] of the same compound?
A: inactive

Q: What about the outcome [6] of the same compound?
A: inactive

Q: What about the outcome [7] of the same compound?
A: inactive

Q: What does the source list for `C[N+](C)=CCl`?
A: Potency [1]: inactive; Potency [2]: inactive; Potency [3]: inactive; Potency [4]: inactive; Potency [5]: inactive; outcome [6]: inactive; outcome [7]: inactive; outcome [8]: inactive; outcome [9]: inactive

Q: For `CCCCOC(=O)c1ccccc1C(=O)O`, which Potency [1] is on record?
A: inactive

Q: And the Potency [2]?
A: inactive

Q: And the Potency [3]?
A: inactive

Q: And the Potency [5]?
A: inactive

Q: What about the outcome [6] of the same compound?
A: inactive

Q: And the outcome [7]?
A: inactive

Q: With `CCOc1nc(C(Cl)(Cl)Cl)ns1` as the compound, how does the Potency [1] read?
A: inactive

Q: What about the Potency [2] of the same compound?
A: inactive

Q: And the Potency [3]?
A: inactive

Q: What about the Potency [4] of the same compound?
A: inactive

Q: What about the Potency [5] of the same compound?
A: inactive

Q: What about the outcome [6] of the same compound?
A: inactive

Q: And the outcome [7]?
A: inactive

Q: And the outcome [8]?
A: inactive

Q: What about the outcome [9] of the same compound?
A: inactive

Q: For `Cc1ccccc1CO[C@@H]1C[C@@]2(C(C)C)CC[C@]1(C)O2`, which Potency [1] is on record?
A: inactive

Q: What about the Potency [2] of the same compound?
A: inactive

Q: What about the Potency [3] of the same compound?
A: inactive

Q: And the Potency [4]?
A: inactive

Q: What about the Potency [5] of the same compound?
A: inactive

Q: What about the outcome [6] of the same compound?
A: inactive

Q: And the outcome [7]?
A: inactive

Q: What about the outcome [8] of the same compound?
A: inactive

Q: And the outcome [9]?
A: inactive

Q: Which Potency [1] does the source give for `Nc1c(Br)cc([N+](=O)[O-])cc1[N+](=O)[O-]` here?
A: 31 µM (active)

Q: What about the Potency [2] of the same compound?
A: inactive

Q: What about the Potency [3] of the same compound?
A: 27.6 µM (active)

Q: What about the Potency [4] of the same compound?
A: inactive

Q: What about the Potency [5] of the same compound?
A: inactive

Q: What about the outcome [6] of the same compound?
A: inactive

Q: What about the outcome [7] of the same compound?
A: inactive

Q: And the outcome [8]?
A: inactive

Q: And the outcome [9]?
A: inactive

Q: Which results are given for `O=C(Oc1ccc(Br)cc1)N1CCN2CCC1CC2`?
A: Potency [1]: inactive; Potency [2]: inactive; Potency [3]: inactive; Potency [4]: inactive; Potency [5]: inactive; outcome [6]: inactive; outcome [7]: inactive; outcome [8]: inactive; outcome [9]: inactive

Q: With `O=C(Nc1ccccc1)c1ccccc1I` as the compound, how does the Potency [1] read?
A: inactive

Q: What about the Potency [2] of the same compound?
A: inactive

Q: And the Potency [3]?
A: 54.5 µM (active)

Q: And the Potency [4]?
A: inactive

Q: What about the Potency [5] of the same compound?
A: inactive

Q: And the outcome [6]?
A: inactive

Q: What about the outcome [8] of the same compound?
A: inactive

Q: And the outcome [9]?
A: inactive

Q: What does the source list for `NC(=S)C(N)=S`?
A: Potency [1]: inactive; Potency [2]: inactive; Potency [3]: inactive; Potency [5]: inactive; outcome [6]: inactive; outcome [7]: inactive

Q: With `OC(Cn1cncn1)(c1ccc(F)cc1)c1ccccc1F` (centres undefined) as the compound, how does the Potency [1] read?
A: inactive

Q: And the Potency [2]?
A: inactive

Q: And the Potency [3]?
A: inactive

Q: What about the Potency [4] of the same compound?
A: inactive

Q: And the Potency [5]?
A: inactive

Q: What about the outcome [6] of the same compound?
A: inactive

Q: What about the outcome [7] of the same compound?
A: inactive

Q: And the outcome [8]?
A: inactive

Q: And the outcome [9]?
A: inactive

Q: Which Potency [1] does the source give for `CCCCOC(=O)c1ccccc1N` here?
A: inactive

Q: And the Potency [2]?
A: inactive

Q: What about the Potency [3] of the same compound?
A: inactive

Q: And the Potency [4]?
A: inactive

Q: What about the Potency [5] of the same compound?
A: inactive

Q: And the outcome [6]?
A: inactive

Q: And the outcome [8]?
A: inactive

Q: What about the outcome [9] of the same compound?
A: inactive

Q: With `COc1cc(OC)nc(NC(=O)NS(=O)(=O)c2ncccc2OCC(F)(F)F)n1` as the compound, how does the Potency [1] read?
A: inactive

Q: What about the Potency [2] of the same compound?
A: inactive

Q: And the Potency [3]?
A: inactive

Q: What about the Potency [4] of the same compound?
A: inactive

Q: What about the Potency [5] of the same compound?
A: inactive

Q: What about the outcome [6] of the same compound?
A: inactive

Q: And the outcome [7]?
A: inactive

Q: Which Potency [1] does the source give for `C[C@]12CC[C@H]3[C@@H](CC=C4C[C@@H](O)CC[C@@]43C)[C@@H]1CC[C@@H]2O` here?
A: inactive

Q: What about the Potency [2] of the same compound?
A: inactive

Q: What about the Potency [3] of the same compound?
A: inactive

Q: What about the Potency [4] of the same compound?
A: inactive

Q: And the Potency [5]?
A: inactive

Q: What about the outcome [6] of the same compound?
A: inactive

Q: What about the outcome [7] of the same compound?
A: inactive

Q: Which results are given for `OC(c1ccccc1)(c1ccccc1)C1CCNCC1`?
A: Potency [1]: inactive; Potency [2]: inactive; Potency [3]: inactive; Potency [4]: inactive; Potency [5]: inactive; outcome [6]: inactive; outcome [7]: inactive; outcome [8]: inactive; outcome [9]: inactive

Q: Which Potency [1] does the source give for `CCC(=O)c1ccccc1` here?
A: inactive

Q: And the Potency [2]?
A: inactive

Q: What about the Potency [3] of the same compound?
A: inactive

Q: What about the Potency [4] of the same compound?
A: inactive

Q: What about the Potency [5] of the same compound?
A: inactive

Q: And the outcome [6]?
A: inactive

Q: And the outcome [7]?
A: inactive

Q: And the outcome [8]?
A: inactive

Q: And the outcome [9]?
A: inactive

Q: With `C=CC1CC=CCC1` (centres undefined) as the compound, how does the Potency [1] read?
A: inactive

Q: And the Potency [2]?
A: inactive

Q: What about the Potency [3] of the same compound?
A: inactive

Q: And the Potency [4]?
A: inactive

Q: What about the Potency [5] of the same compound?
A: inactive

Q: And the outcome [6]?
A: inactive

Q: And the outcome [7]?
A: inactive

Q: And the outcome [8]?
A: inactive

Q: What about the outcome [9] of the same compound?
A: inactive
